Inconclusive results are not listed. A structure can be active in one record and inactive in another. Active and inactive are the calls of the source. Unless noted, calls follow the shape of the dose curve; as a rule, active = well fitted curve in the direction sought with a large enough effect; inconclusive = small, poorly fitted or top-dose-only effect, or another doubt; inactive = no such curve, though single readings can be large; an effect the other way counts as inactive or inconclusive.
Experiments:
[1] = target: Metallo-beta-lactamase type 2 (Klebsiella pneumoniae) (UniProt C7C422); experiment: qHTS to identify inhibitors of the New Delhi Metallo-beta-lactamase (NDM): assay validation screen against the NCATS LOPAC Collection (AID 1794843); also: potency is read from the fitted curve at half-maximal effect
Chain of Metallo-beta-lactamase type 2 (Klebsiella pneumoniae) (C7C422 whole entry, looked up): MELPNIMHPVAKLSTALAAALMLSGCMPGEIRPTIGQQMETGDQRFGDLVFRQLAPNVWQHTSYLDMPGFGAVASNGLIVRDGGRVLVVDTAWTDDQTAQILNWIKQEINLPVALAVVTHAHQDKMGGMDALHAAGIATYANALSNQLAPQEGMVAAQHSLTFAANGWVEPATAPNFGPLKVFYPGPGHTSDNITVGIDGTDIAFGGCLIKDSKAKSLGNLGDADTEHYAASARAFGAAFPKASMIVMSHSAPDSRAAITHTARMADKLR
In short: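 NDM-1 at 2 nM final in 50 mM HEPES pH 7.0, 1 uM ZnSO4, 0.01% Tween20, preincubated with LOPAC compounds pinned in DMSO; 50 uM nitrocefin (stock) added. Hydrolysis read as absorbance at 485 nm in the plateau phase.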

[2] = target: Glutathione peroxidase 1 (Homo sapiens) (UniProt P07203); experiment: Primary qHTS Assay for Inhibitors of Recombinant Selenoprotein Glutathione Peroxidase 1 (GPX1) (AID 1845191); also: nearly all actives have a fitted effect of over 65% in size; also: potency is read from the fitted curve at half-maximal effect
Chain of Glutathione peroxidase 1 (Homo sapiens) (P07203 whole entry, looked up): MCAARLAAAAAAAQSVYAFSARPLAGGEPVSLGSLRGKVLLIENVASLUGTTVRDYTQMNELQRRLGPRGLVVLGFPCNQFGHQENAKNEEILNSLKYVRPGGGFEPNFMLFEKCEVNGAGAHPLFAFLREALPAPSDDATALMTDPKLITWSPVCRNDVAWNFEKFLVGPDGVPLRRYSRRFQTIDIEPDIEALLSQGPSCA
In short: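 Recombinant GPX1 (10 nM final) was preincubated with compound for 30 min at room temperature, then reacted with 1 mM GSH, 0.5 mM CHP, 0.5 mM NADPH and 100 nM glutathione reductase; NADPH fluorescence (340/450 nm) was read at 0 and 15 min.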

[3] = target: Phospholipid hydroperoxide glutathione peroxidase GPX4 (Homo sapiens) (UniProt P36969); experiment: Primary qHTS Assay for Inhibitors of Recombinant Selenoprotein Glutathione Peroxidase 4 (GPX4) (AID 1845192); also: nearly all actives have a fitted effect of over 65% in size; also: potency is read from the fitted curve at half-maximal effect
Chain of Phospholipid hydroperoxide glutathione peroxidase GPX4 (Homo sapiens) (P36969 whole entry, looked up): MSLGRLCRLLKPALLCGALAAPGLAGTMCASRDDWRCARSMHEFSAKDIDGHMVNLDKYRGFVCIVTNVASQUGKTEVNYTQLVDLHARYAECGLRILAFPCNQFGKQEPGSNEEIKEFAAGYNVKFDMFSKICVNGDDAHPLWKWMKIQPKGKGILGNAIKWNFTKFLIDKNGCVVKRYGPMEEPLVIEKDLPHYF
In short: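 GR-coupled readout: 100 nM GR, 1 mM GSH, 0.5 mM NADPH; NADPH fluorescence (ex 340/em 450 nm) read at t=0 and after 15 min RT. GPX4 200 nM, preincubated 30 min with compound; substrate 0.5 mM CHP.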

[4] = Quantitative High-Throughput drug screen in 47 multiple myeloma cell lines against the NCATS MIPE library collection: FR4_PLB cell viability assay (AID 1918924; also: nearly all actives have a fitted effect of over 35% in size; also: potency is read from the fitted curve at half-maximal effect)
In short: (§1)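 Viability readout: CellTiter-Glo luminescence following 5 min room-temperature incubation with reagent. Prior exposure: 48 h, 37C, humidified 5% CO2, 500 cells per well.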

[5] = Quantitative High-Throughput drug screen in 47 multiple myeloma cell lines against the NCATS MIPE library collection: Delta47_JCRB cell viability assay (AID 1918925; also: nearly all actives have a fitted effect of over 45% in size; also: potency is read from the fitted curve at half-maximal effect)
In short: (§2)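 We plated 500 myeloma cells per well, pinned in MIPE 4.0 compounds, and incubated for 48 hours at 37C. ATP was then quantified with CellTiter-Glo, with DMSO and media-only wells defining 100% and 0%.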

[6] = Quantitative High-Throughput drug screen in 47 multiple myeloma cell lines against the NCATS MIPE library collection: EJM_DSMZ cell viability assay (AID 1918926; also: nearly all actives have a fitted effect of over 30% in size; also: potency is read from the fitted curve at half-maximal effect)
In short: as §2

[7] = Quantitative High-Throughput drug screen in 47 multiple myeloma cell lines against the NCATS MIPE library collection: Karpas620_DSMZ cell viability assay (AID 1918959); also: nearly all actives have a fitted effect of over 30% in size; also: potency is read from the fitted curve at half-maximal effect
In short: as §1

[8] = NCATS anti-infectives library activity on the primary C. elegans qHTS viability assay (AID 1745855; calls by dose curve)
In short: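 Viability read-out is GFP fluorescence of PE254-GFP-FLuc C. elegans, measured by laser cytometry (488 nm) at day 0, 3 and 7. Ten L1 worms per well were incubated 7 days at 21 °C with compounds and bacterial capsules in S medium.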

[9] = target: Luciferin 4-monooxygenase (Photinus pyralis) (UniProt P08659); experiment: Primary firefly luciferase (FLuc) qHTS assay for identification of artifact compounds. (AID 1845220); also: nearly all actives have a fitted effect of over 60% in size
In short: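 In this counter-screen for luciferase artifacts, test compounds met substrate (10 uM each luciferin and ATP) before 10 nM enzyme started the reaction. Light output was measured 5 min later.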

[10] = Primary fluorescence-based thiol-reactive (MSTI) qHTS assay for identification of artifact compounds. (AID 1845221);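 also: series mostly up to about 54 µM; thiol-reactive compounds lower the probe fluorescence signal; nearly all actives have a fitted effect of over 65% in size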
In short: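 In PBS pH 7.4 with 2% DMSO, each compound met 4 uM MSTI for one hour at ambient temperature, shielded from light, before fluorescence detection.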

[11] = system: Nanoluciferase (engineered Oplophorus gracilirostris luciferase); experiment: Primary Nanoluciferase (NLuc) qHTS assay for identification of artifact compounds. (AID 1845222);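 also: NLuc secreted into diluted conditioned medium of S16 cells; series mostly up to about 54 µM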
In short: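 Using secreted nanoluciferase in S16 culture medium (0.22 um filtered, 1:55 dilution), compounds were preincubated 15 min at RT. Signal was generated with Nano-Glo reagent (1:100) over 5 min.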

[12] = Quantitative High-Throughput drug screen in 47 multiple myeloma cell lines against the NCATS MIPE library collection: AMO1_DSMZ cell viability assay (AID 1918927; also: nearly all actives have a fitted effect of over 30% in size; also: potency is read from the fitted curve at half-maximal effect)
In short: as §2

[13] = Quantitative High-Throughput drug screen in 47 multiple myeloma cell lines against the NCATS MIPE library collection: ARD_JJKsccE7 cell viability assay (AID 1918929; also: potency is read from the fitted curve at half-maximal effect)
In short: as §2

[14] = Primary redox qHTS assay for identification of artifact compounds. (AID 1845223)
In short: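 Amplex Red (25 uM) and HRP (250 mU/mL) in HBSS, with compounds for 15 min, then 250 uM DTT for 30 min, room temperature, dark. Fluorescence 525/598 nm read; normalized to DMSO and 10 uM DA3003; Hill fit.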

[15] = Viability counterscreen for antagonist of constitutive androstane receptor (CAR) against the NCATS DSHEA and TCM libraries (AID 1794837);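 also: compound exposure lasted 24 h before viability reading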
In short: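 Cell viability, CellTiter-Fluor, Ex/Em 405/540 nm, 1 h at 37C. HepG2-CYP2B6-hCAR, 2,500 cells/well; cpds + CITCO 48 uM final (antagonist mode), 24 h, 37C/5% CO2.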

[16] = Viability counterscreen for agonist of constitutive androstane receptor (CAR) against the NCATS DSHEA and TCM libraries (AID 1794838)
In short: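 Viability by CellTiter-Fluor fluorescence, 405/540 nm, after 1 h at 37C. HepG2-CYP2B6-hCAR cells were exposed 24 h to test substances in presence of 0.75 uM PK11195 (final).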

[17] = HepG2 viability counterscreen (readout 2: ATP content) against the NCATS DSHEA and TCM libraries (AID 1794840)
In short: (§3)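 1,000 HepG2 cells/well, 4 h attach; compounds ~24 h, 37C/5% CO2. Readout 1: GF-AFC 25 uM final, 30 min, fluorescence 380/510 nm. Readout 2: CellTiter-Glo, 30 min RT, luminescence.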

[18] = HepG2 viability counterscreen (readout 1: protease activity) against the NCATS DSHEA and TCM libraries (AID 1794841);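 also: cells exposed to compounds for about 24 h before the protease read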
In short: as §3

[19] = Quantitative High-Throughput drug screen in 47 multiple myeloma cell lines against the NCATS MIPE library collection: ARP1_JJKsccF8 cell viability assay (AID 1918928; also: potency is read from the fitted curve at half-maximal effect; nearly all actives have a fitted effect of over 40% in size)
In short: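 Myeloma cells at 500 per well in 1536-well format treated with MIPE 4.0 library by pin transfer for 48 h at 37C, 5% CO2. Viability from ATP luminescence (CellTiter-Glo), normalized to DMSO (100%) and media-only (0%) wells.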

[20] = target: Nuclear receptor subfamily 1 group I member 3 (Homo sapiens) (UniProt Q14994); experiment: Primary qHTS for agonist of constitutive androstane receptor (CAR) against the NCATS DSHEA and TCM libraries (AID 1794839); also: potency is read from the fitted curve at half-maximal effect
Chain of Nuclear receptor subfamily 1 group I member 3 (Homo sapiens) (Q14994 whole entry, looked up): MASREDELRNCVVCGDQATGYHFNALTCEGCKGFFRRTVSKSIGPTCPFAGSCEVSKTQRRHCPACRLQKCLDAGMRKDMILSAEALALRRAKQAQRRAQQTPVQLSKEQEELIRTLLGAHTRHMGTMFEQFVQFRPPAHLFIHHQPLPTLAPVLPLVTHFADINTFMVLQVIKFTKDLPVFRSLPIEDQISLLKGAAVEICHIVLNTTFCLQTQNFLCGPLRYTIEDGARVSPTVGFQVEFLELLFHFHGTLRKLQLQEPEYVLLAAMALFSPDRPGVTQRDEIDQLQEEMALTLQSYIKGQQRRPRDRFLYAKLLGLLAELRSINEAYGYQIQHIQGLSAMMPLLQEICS
In short: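 Luminescence from ONE-Glo luciferase was the agonist read-out in HepG2-CYP2B6-hCAR cells exposed 24 h to test substances. Wells also held the CAR antagonist PK11195 at 0.75 µM final. Viability was by CellTiter-Fluor fluorescence.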

Measured: Potency

CCn1cc(C(=O)O)c(=O)c2ccc(C)nc21
inactive: [1] | [2] | [3] | [4] | [5] | [6] | [7]

CC1CCC(C(=O)N(c2cc(C#CC(C)(C)C)sc2C(=O)O)C2CCC(O)CC2)CC1 (centres undefined)
inactive: [8] | [2] | [9] | [10] | [11] | [12] | [13] | [7]
active: [3] 9.04 µM | [5] 23.5 µM

CCN1CCC[C@H]1CNC(=O)c1cc(S(N)(=O)=O)ccc1OC
inactive: [1] | [2] | [3] | [9] | [10] | [11] | [14]

COc1ccccc1N1CCN(CCCNc2cc(=O)n(C)c(=O)n2C)CC1
inactive: [1] | [2] | [3] | [9] | [10] | [11] | [14]

NC(=O)[C@@H](CCC(F)(F)F)N(Cc1ccc(-c2ncon2)cc1F)S(=O)(=O)c1ccc(Cl)cc1
active: [4] 16.6 µM | [6] 20.9 µM
inactive: [8] | [2] | [3] | [12] | [13] | [7]

CC1=C(/C=C/C(C)=C/C=C/C(C)=C/C(=O)Nc2ccc(O)cc2)C(C)(C)CCC1
inactive: [1] | [2] | [3]

CCN(CC)CCOC(=O)c1ccc(N)cc1
inactive: [1] | [2] | [3]

O=c1cc(-c2ccc(O)cc2)oc2cc(O)cc(O)c12
inactive: [15] | [16] | [17] | [18] | [1] | [2] | [3]
active: [4] 23.5 µM | [5] 10.5 µM | [6] 4.18 µM | [19] 20.9 µM

CC(=O)O[C@]1(C(C)=O)CC[C@H]2[C@@H]3C=C(Cl)C4=CC(=O)[C@@H]5C[C@@H]5[C@]4(C)[C@H]3CC[C@@]21C
inactive: [1] | [2] | [9] | [10] | [11] | [14]

NC(N)=Nc1nc(CSCC/C(N)=N/S(N)(=O)=O)cs1
inactive: [1]

NCCS
inactive: [1] | [2]

Cc1cccc(C)c1OCC(C)N (centres undefined)
inactive: [1] | [2] | [3]

CCN(CC)C(=O)c1ccc(O)c(OC)c1
inactive: [1] | [2] | [3]

Clc1ccc(Cn2c(CN3CCCC3)nc3ccccc32)cc1
inactive: [1] | [2] | [3] | [9] | [10] | [11] | [14]

CC1(C)CCC2=C(O1)c1ccccc1C(=O)C2=O
inactive: [1] | [3] | [13]
active: [4] 20.9 µM | [5] 16.6 µM | [6] 20.9 µM | [12] 4.69 µM | [19] 18.7 µM | [7] 2.96 µM
16.3 µM (active) and inactive: [2]

C[N+](C)(C)CCCCCC[N+](C)(C)C
inactive: [1] | [2]

O=C(NCCN1CCOCC1)c1ccc(Cl)cc1
inactive: [1] | [2]

COc1cccc(-c2cc(=O)c3ccccc3o2)c1N
active: [5] 2.64 µM | [12] 16.6 µM
inactive: [1] | [2] | [3] | [6] | [13] | [7]

O=C1NC(=O)C(c2ccccc2)(c2ccccc2)N1
inactive: [1] | [2]

Clc1ccc(C(c2ccc(Cl)cc2)n2cc[n+](CC(OCc3ccc(Cl)cc3Cl)c3ccc(Cl)cc3Cl)c2)cc1 (centres undefined)
inactive: [1] | [2] | [3]
active: [4] 20.9 µM | [5] 8.33 µM | [6] 16.6 µM | [12] 16.6 µM | [19] 11.8 µM | [13] 11.8 µM | [7] 9.35 µM

O=c1c(-c2ccc(O)cc2)coc2cc(O[C@@H]3O[C@H](CO)[C@H](O)[C@H](O)[C@H]3O)ccc12
active: [20] 10 µM | [19] 3.72 µM
inactive: [15] | [16] | [17] | [18] | [4] | [6] | [12] | [13] | [7]

CCN(CC)CCNC(=O)c1ccc(N)cc1
inactive: [1] | [2] | [3] | [9] | [10] | [11] | [14]

CC(=O)N[C@@H](CS)C(=O)O
inactive: [1] | [3]

CC/C(=C(\c1ccccc1)c1ccc(OCCN(C)C)cc1)c1ccccc1
14.1 µM (active) and inactive: [1]
inactive: [2] | [3]

CC(=O)CCCCn1c(=O)c2c(ncn2C)n(C)c1=O
inactive: [1] | [2] | [9] | [10] | [11] | [14]

O=C1NCC2(CCN(CCc3ccccc3)CC2)O1
inactive: [1] | [3]

CC(=O)c1ccc(S(=O)(=O)NC(=O)NC2CCCCC2)cc1
inactive: [1] | [2] | [3]

COc1cccc2c1CCCC2CCCN1CCN(C2CCCCC2)CC1 (centres undefined)
inactive: [8] | [2] | [3]
active: [4] 23.5 µM | [5] 16.6 µM | [12] 23.5 µM | [19] 18.7 µM | [7] 18.7 µM

CCCNC(=O)NS(=O)(=O)c1ccc(Cl)cc1
inactive: [1] | [3] | [9] | [10] | [14]

Reference: PubChem BioAssay (NCATS)
